# Data: PubChem BioAssay
# Active and inactive are the calls of the source.
# Columns and labels:
# [1] = system: Plasmodium falciparum Sir2 (PF13_0152, Sir2A); assay: Plasmodium falciparum Sir2A binding compounds – biochemical, small-molecule microarray, 635 nm fluorescence, primary screen (AID 1098); conditions: fluorescence 635 nm, higher = more signal;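 note: score merges spot fluorescence intensity with its signal-to-noise ratio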
# [2] = probe aDKK1 binding to arrayed compounds – biochemical, biotinylated probe, 635/667 nm fluorescence, primary screen (AID 1099); conditions: small-molecule microarray, higher = more signal;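 note: score merges 667nm spot fluorescence with signal to noise across triplicate slides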
# [3] = probe aCHRDL2 binding to arrayed compounds – biochemical, biotinylated probe, 635/667 nm fluorescence, primary screen (AID 1100); conditions: small-molecule microarray, higher = more signal
# [4] = change in splice reporter luminescence, either direction, cell-based, HEK293, spliceosome inhibition project, primary screen (AID 1101); conditions: HEK293 splicing luciferase reporter, 24 h, higher = more signal, called active from +8 up or from −8 down;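 note: HEK293 cells carrying a splicing-competent luciferase reporter gene; test concentration not given here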
# [5] = biological target: Fibroblast growth factor 10 (Homo sapiens) (UniProt O15520); assay: compounds binding fibroblast growth factor 10 – biochemical, small-molecule microarray, 635 nm fluorescence, primary screen (AID 1102); conditions: FGF10 binding, fluorescence 635 nm, higher = more signal
# Chain of Fibroblast growth factor 10 (Homo sapiens) (O15520 whole entry, looked up): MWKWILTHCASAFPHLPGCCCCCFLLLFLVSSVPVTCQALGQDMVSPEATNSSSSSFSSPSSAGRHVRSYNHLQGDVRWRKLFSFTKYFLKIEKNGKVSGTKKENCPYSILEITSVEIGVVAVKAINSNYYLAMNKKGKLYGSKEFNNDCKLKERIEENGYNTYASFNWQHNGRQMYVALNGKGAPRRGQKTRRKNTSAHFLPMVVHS
# [6] = system: glycogen synthase kinase-3 (GSK3A per assay name; protocol says GSK3B); assay: compounds binding glycogen synthase kinase-3 – biochemical, small-molecule microarray, 635 nm fluorescence, GSK3A, primary screen (AID 1103); conditions: fluorescence 635 nm, higher = more signal; note: the record names both GSK3A and GSK3B
# [7] = biological target: Epidermal growth factor receptor (Homo sapiens) (UniProt P00533); assay: compounds binding epidermal growth factor receptor – biochemical, small-molecule microarray, 635 nm fluorescence, primary screen (AID 1104); conditions: EGFR binding, higher = more signal;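 note: score merges 667 nm emission intensity with spot signal to noise over triplicate slides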
# Chain of Epidermal growth factor receptor (Homo sapiens) (P00533 whole entry, looked up): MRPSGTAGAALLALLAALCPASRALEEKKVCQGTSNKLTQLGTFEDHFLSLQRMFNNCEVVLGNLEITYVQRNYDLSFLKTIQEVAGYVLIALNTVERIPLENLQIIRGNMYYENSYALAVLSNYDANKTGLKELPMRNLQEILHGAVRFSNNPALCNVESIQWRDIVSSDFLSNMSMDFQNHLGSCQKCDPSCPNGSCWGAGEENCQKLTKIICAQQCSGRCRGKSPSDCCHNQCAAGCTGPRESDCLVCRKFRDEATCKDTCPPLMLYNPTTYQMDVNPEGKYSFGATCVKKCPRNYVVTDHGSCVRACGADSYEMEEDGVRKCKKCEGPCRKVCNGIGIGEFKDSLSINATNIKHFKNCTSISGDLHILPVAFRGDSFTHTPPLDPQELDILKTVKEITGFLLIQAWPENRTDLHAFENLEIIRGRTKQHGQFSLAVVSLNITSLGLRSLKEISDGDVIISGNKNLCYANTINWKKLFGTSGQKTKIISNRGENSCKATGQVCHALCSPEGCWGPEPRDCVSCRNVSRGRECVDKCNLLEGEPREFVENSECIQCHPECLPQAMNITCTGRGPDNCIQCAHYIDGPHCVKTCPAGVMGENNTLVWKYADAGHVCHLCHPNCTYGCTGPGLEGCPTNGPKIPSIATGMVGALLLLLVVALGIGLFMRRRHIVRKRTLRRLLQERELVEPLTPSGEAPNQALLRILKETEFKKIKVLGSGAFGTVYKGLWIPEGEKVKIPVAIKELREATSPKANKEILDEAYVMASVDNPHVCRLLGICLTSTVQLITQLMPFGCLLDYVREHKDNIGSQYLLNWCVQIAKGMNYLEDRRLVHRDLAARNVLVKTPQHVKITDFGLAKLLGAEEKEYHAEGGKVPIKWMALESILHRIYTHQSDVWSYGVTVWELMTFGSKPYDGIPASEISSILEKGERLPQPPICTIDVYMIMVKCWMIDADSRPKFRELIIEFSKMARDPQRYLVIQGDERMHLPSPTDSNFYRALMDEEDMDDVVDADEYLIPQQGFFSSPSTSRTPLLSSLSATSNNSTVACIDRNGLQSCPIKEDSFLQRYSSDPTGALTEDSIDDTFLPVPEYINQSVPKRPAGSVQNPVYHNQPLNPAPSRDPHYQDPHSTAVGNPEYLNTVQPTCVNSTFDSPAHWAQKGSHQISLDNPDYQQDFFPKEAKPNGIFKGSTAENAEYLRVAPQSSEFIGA
# [8] = biological target: Follistatin-related protein 3 (Homo sapiens) (UniProt O95633); assay: compounds binding follistatin-related protein 3 – biochemical, small-molecule microarray, 635 nm fluorescence, primary screen (AID 1105); conditions: FSTL3 binding, higher = more signal;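 note: score merges emission near 667 nm and signal to noise per printed spot across three slides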
# Chain of Follistatin-related protein 3 (Homo sapiens) (O95633 whole entry, looked up): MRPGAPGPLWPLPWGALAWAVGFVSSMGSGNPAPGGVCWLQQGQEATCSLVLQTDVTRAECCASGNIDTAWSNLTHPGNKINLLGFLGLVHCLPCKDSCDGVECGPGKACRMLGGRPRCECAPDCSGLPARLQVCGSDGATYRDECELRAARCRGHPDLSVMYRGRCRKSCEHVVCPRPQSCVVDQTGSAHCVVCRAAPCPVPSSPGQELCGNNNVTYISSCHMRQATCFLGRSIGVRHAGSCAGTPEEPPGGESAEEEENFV
# [9] = biological target: Dickkopf-related protein 1 (Homo sapiens) (UniProt O94907); assay: small molecules binding DKK1 protein – biochemical, small-molecule microarray, 635 nm fluorescence scan, primary screen (AID 1106); conditions: higher = more signal;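 note: score merges emission near 667 nm with signal to noise over three replicate slides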
# Chain of Dickkopf-related protein 1 (Homo sapiens) (O94907 whole entry, looked up): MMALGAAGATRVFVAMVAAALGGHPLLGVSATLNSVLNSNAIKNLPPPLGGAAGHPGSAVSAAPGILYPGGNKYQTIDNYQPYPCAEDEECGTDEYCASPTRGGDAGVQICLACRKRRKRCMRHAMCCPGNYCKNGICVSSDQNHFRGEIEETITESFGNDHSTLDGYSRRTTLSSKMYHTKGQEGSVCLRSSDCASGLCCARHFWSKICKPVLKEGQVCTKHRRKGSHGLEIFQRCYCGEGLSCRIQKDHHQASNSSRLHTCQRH
# [10] = system: Inhibin beta A chain (activin A); assay: small molecules binding activin A – biochemical, small-molecule microarray, 635 nm fluorescence scan, primary screen (AID 1107); conditions: INHBA, higher = more signal;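 note: mouse activin A protein probed at 4.33 µg/mL on printed slides; score merges bound-protein fluorescence near 667 nm with spot signal-to-noise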
# [11] = system: Human papillomavirus type 1a protein E7 (residues 44-93); assay: small molecules binding HPV E7 44-93 – biochemical, small-molecule microarray, residues 44-93, 635 nm fluorescence, primary screen (AID 1108); conditions: fluorescence 635 nm, higher = more signal;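 note: E7 fragment applied at 1 µg/mL in TBST for 1 h at 4 C; score combines spot fluorescence with its signal to noise ratio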
# [12] = hepatitis C replication reporter changes, two-sided – Huh7 cells, luciferase reporter, HCV replication inhibitor project, primary screen (AID 1109); conditions: Huh7 HCV replicon luciferase reporter, 48 h; higher = more signal;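 note: huh7 hepatoma cells harbouring a luciferase neomycin HCV replicon reporter; luciferase luminescence as measure of HCV replicon replication; test concentration not given here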
# [13] = biological target: Left-right determination factor 2 (Homo sapiens) (UniProt O00292); assay: small molecules binding LEFTY2 protein – biochemical, small-molecule microarray, 635 nm fluorescence scan, primary screen (AID 1110); conditions: higher = more signal
# Chain of Left-right determination factor 2 (Homo sapiens) (O00292 whole entry, looked up): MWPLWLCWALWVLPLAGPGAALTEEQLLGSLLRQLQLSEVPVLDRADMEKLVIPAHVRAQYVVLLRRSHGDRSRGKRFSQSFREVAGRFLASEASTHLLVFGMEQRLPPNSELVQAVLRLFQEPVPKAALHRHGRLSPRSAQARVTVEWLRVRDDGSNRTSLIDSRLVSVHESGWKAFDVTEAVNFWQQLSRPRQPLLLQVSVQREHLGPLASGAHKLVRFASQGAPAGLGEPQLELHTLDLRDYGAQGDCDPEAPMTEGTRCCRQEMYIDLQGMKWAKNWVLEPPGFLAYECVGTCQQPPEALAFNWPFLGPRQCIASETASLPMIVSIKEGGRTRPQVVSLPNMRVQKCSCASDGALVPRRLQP
# [14] = biological target: Calmodulin-1 (Homo sapiens) (UniProt P0DP23); assay: small molecules binding calmodulin-1 with EGTA – biochemical, small-molecule microarray, Cy5-labelled CALM1, profiling panel (AID 1111); conditions: Cy5-CALM1 binding fluorescence, higher = more signal;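 note: labelled calmodulin applied in Tris saline Tween buffer holding calcium plus EGTA and DTT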
# [15] = biological target: Calmodulin-1 (Homo sapiens) (UniProt P0DP23); assay: small molecules binding Ca-loaded calmodulin-1 – biochemical, small-molecule microarray, Cy5-labelled CALM1, plus calcium, artefact control for SMM control-protein annotation, profiling panel (AID 1112); conditions: Cy5-CALM1 binding fluorescence, higher = more signal;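 note: score merges spot fluorescence with signal to noise from triplicate slides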
# [16] = probe aWnt5a binding to arrayed compounds – biochemical, biotinylated probe, 635/667 nm fluorescence, primary screen (AID 1113); conditions: small-molecule microarray, higher = more signal;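 note: score merges 667 nm fluorescence intensity with signal-to-noise per printed feature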
# [17] = probe aShh binding to arrayed compounds – biochemical, biotinylated probe, 635/667 nm fluorescence, primary screen (AID 1114); conditions: small-molecule microarray, higher = more signal;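 note: probe is biotin-labelled aShh protein from a stem cell growth factor screen; measures binding of labelled protein to compounds printed on the slide; score merges feature fluorescence at 667 nm with signal-to-noise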
# [18] = probe aNog binding to arrayed compounds – biochemical, biotinylated probe, 635/667 nm fluorescence, primary screen (AID 1115); conditions: small-molecule microarray, higher = more signal;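 note: probe is biotinylated aNog protein used at 0.15 µg/mL for 1 h at 4 C; z-score combines 667 nm fluorescence of each spot with its signal to noise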
# [19] = biological target: Torsin-1A-interacting protein 1 (Homo sapiens) (UniProt Q5JTV8); assay: compound microarray binding of lysate hLAP1 – cell lysate, small-molecule microarray, COS7 lysate, 635/667 nm fluorescence, primary screen (AID 1116); conditions: 635 nm fluorescence, higher = more signal
# Chain of Torsin-1A-interacting protein 1 (Homo sapiens) (Q5JTV8 whole entry, looked up): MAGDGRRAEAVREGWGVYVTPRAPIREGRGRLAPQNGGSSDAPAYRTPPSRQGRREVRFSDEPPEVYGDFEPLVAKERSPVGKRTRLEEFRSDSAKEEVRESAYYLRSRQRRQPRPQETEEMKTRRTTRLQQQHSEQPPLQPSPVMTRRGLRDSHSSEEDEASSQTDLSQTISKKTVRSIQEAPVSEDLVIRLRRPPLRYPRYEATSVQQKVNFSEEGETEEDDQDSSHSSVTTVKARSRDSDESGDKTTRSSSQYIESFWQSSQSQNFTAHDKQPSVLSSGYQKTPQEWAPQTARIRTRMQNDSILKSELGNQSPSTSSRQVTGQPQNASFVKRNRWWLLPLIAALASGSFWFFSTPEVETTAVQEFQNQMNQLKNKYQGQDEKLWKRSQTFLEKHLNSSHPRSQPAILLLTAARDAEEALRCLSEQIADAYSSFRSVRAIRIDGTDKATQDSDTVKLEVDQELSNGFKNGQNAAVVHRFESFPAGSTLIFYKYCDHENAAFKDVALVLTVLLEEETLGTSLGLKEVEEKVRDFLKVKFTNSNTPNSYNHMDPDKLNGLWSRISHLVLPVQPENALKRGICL
# [20] = biological target: Alpha-bungarotoxin (Bungarus multicinctus) (UniProt P60615); assay: compounds binding labelled alpha-BTX control protein – biochemical, small-molecule microarray, Alexa647 label, 635/667 nm fluorescence, artefact control for SMM control protein annotation, profiling panel (AID 1117); conditions: alpha-BTX-A647 binding fluorescence, higher = more signal
# Chain of Alpha-bungarotoxin (Bungarus multicinctus) (P60615 whole entry, looked up): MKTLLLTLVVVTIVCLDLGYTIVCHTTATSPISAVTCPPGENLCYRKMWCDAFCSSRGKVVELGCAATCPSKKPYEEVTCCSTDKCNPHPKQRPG
SMILES,composite z-score [1],composite z-score [2],composite z-score [3],z-score [4],composite z-score [5],composite z-score [6],composite z-score [7],composite z-score [8],composite z-score [9],composite z-score [10],composite z-score [11],z-score [12],composite z-score [13],composite z-score [14],composite z-score [15],composite z-score [16],composite z-score [17],composite z-score [18],composite z-score [19],composite z-score [20]
COc1ccc(COC(=O)NN=C2C[C@@H](O)[C@@H](O)[C@@H]3[C@@H]4C(=O)N(c5ccc(F)cc5F)C(=O)[C@@H]4CC[C@H]23)cc1,0.299,0.939,1.22,-0.531 (inactive),0.0785,-0.258,-1.2,-0.496,-1.13,-0.009,-0.246,-0.107,-0.551,-0.252,-0.318,-0.169,-0.0769,-0.273,-0.724,0.616
CO[C@H]1COC(=O)CC=C[C@H](C)[C@@H](OC)COC(=O)[C@@H](C)COC(=O)CC=C[C@@H]1C,0.567,-0.909,-1.66,0.337 (inactive),0.902,0.709,1.32,1.47,1.3,1.79,-0.544,-1.09,1.16,-2.12,-2.84,-0.1,-0.0769,-0.339,0.34,-1.47
CCCNC(=O)OC[C@H]1O[C@H](c2ccccc2)C=C[C@@H]1Oc1ccc(OC)cc1,-0.361,-0.377,-0.396,-0.0906 (inactive),0.0708,-0.0811,0.424,0.108,-0.0332,-0.339,-0.823,-0.974,0.424,-0.598,-0.202,-0.132,-0.153,-0.343,0.124,-0.0001
CCc1cc2c(nc1CC)CCN(CCC(C)=NO[C@@H](C)c1cn([C@H](CO)Cc3ccccc3)nn1)C2,0.6,-0.102,0.0143,0.113 (inactive),-0.122,-0.32,0.253,0.474,0.436,1.29,-0.296,-2.1,0.483,-0.41,-0.555,-0.096,-0.147,-0.203,-0.11,0.312
CO[C@H]1COC(=O)CC=C[C@H](C)[C@@H](OC)COC(=O)[C@@H](C)NC(=O)CC=C[C@@H]1C,1.23,-0.377,-1.17,-0.653 (inactive),0.447,0.597,1.27,1.44,1.49,1.52,-2.13,-1.42,0.962,-0.857,-1.55,-0.119,-0.367,-0.274,0.12,-0.352
CCOC(=O)NN=C1C[C@@H](O)[C@@H](O)[C@@H]2[C@@H]3C(=O)N(C(C)(C)C)C(=O)[C@@H]3CC[C@H]12,0.217,0.0171,-0.398,-0.626 (inactive),0.338,0.666,0.705,0.635,0.739,0.103,0.217,-0.0742,0.481,-0.0749,-0.913,0.0068,0.108,-0.171,0.0059,-0.0211
